Results: ChEMBL document CHEMBL3988442, “University of Dundee, Small-Polar-MMV Screening Library” (2021)
For some of these results: Results with a measured potency or affinity are listed apart.

Experiments:
Set-up in all cases: scale not given: direction of the effect not stated beside the values
[1] = target: Protein translocase subunit SecA (Escherichia coli (strain K12)) (UniProt P10408); experiment: Assay to Identify E. coli SecA ATPase Inhibitors; type: functional; settings: 30 µM
[2] = target: T1, Ubiquitin-activating enzyme e1, putative (Leishmania donovani (strain BPK282A1)) (UniProt E9BSI1); experiment: Leishmania donovani Ubiquitin Activating Enzyme (LdE1); type: functional; settings: 30 µM
T1 sequence (whole entry): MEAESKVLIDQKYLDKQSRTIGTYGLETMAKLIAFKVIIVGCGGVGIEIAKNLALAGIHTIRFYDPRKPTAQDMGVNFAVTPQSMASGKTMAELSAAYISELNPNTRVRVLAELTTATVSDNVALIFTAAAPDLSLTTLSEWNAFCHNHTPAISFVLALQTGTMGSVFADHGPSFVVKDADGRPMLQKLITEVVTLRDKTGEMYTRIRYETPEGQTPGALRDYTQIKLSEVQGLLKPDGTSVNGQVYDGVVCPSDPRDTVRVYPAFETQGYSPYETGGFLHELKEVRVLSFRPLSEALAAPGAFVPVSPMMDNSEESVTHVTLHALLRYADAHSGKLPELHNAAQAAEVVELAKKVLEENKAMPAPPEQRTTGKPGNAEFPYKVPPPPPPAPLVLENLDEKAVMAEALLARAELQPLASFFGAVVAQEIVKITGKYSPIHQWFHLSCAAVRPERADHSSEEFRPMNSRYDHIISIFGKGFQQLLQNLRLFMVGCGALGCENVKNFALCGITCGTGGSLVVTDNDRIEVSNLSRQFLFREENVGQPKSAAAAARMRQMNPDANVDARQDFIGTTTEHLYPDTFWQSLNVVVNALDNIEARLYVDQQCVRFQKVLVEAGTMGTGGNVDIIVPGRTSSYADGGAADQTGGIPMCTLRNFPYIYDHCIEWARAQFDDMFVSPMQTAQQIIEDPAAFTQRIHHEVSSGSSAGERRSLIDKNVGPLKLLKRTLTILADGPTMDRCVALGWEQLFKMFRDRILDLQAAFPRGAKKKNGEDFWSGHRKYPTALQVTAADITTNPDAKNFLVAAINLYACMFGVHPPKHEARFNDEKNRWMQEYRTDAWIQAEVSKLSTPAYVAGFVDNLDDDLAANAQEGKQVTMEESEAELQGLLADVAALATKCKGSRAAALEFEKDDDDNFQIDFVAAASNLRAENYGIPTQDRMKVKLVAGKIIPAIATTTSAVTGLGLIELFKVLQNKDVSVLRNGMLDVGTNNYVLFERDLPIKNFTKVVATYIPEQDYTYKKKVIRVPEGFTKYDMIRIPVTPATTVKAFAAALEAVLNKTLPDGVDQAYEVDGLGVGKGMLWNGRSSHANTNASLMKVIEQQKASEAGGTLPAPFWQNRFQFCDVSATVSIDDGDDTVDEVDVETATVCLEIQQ

[3] = target: AMP-activated protein kinase, AMPK (Homo sapiens) (UniProt P54646+O43741+P54619+Q9UGJ0+Q9Y478+Q13131+Q9UGI9); experiment: AMP-dependent Kinase enzyme assay. An in vitro enzyme assay that detects ADP turnover that is directly proportional to AMPK activity. This uses naive AMPK that is activated during the assay with MK-8722; type: functional; settings: 30 µM
[4] = target: Sialic acid-binding Ig-like lectin 9 (Homo sapiens) (UniProt Q9Y336); experiment: Hs-Siglec9 ALPHAscreen SOP 20170721; settings: 10 µM
Trypanosoma cruzi = experiment: Trypanosoma cruzi phosphomannomutase and mannose-1-phosphate guanylyltransferase assay; type: functional; settings: 10 µM
[5] = target: T2, Arginase-2, mitochondrial (Homo sapiens) (UniProt P78540); experiment: in vitro enzyme assay to detect the production of urea directly proportional to the activity of Arginase II; type: functional; settings: 33.3 µM; also: in the data most compounds retested in dose-response had high values
T2 sequence (whole entry): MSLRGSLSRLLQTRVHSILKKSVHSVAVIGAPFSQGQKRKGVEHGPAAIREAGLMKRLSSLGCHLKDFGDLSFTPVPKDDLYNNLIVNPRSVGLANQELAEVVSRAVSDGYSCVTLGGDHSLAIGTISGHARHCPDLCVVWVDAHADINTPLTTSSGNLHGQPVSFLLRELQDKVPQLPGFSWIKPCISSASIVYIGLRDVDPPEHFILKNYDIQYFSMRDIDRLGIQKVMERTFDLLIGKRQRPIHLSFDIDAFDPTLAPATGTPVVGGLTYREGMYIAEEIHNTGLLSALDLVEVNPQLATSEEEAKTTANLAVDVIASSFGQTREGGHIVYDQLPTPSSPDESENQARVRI

[6] = target: T3, Proteasome subunit beta (Trypanosoma cruzi) (UniProt O96673); experiment: Trypanosoma cruzi proteasome chymotrypsin-like activity (TcProtChymo) assay.; also: in the data most compounds retested in dose-response had high values; type: functional; settings: 9.37 µM
T3 sequence (whole entry): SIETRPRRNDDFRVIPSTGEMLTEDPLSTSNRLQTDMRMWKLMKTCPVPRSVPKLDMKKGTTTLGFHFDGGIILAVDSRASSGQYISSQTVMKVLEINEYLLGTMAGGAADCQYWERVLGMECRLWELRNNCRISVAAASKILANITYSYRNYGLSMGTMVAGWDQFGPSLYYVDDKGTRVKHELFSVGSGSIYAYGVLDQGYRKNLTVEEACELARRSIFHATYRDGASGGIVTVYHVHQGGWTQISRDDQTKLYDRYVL

Homo sapiens = organism: Homo sapiens; experiment: To identify inhibition of the IFN signalling (Jak-Stat) pathway via expression of an eGFP reporter gene under the control of an IFN-stimulated response element (ISRE) containing MxA promoter.; type: functional; settings: 30 µM
[7] = target: T4, Tyrosyl-tRNA synthetase, putative (Trypanosoma cruzi (strain CL Brener)) (UniProt Q4DSP6); experiment: Trypanosoma cruzi tyrosyl tRNA synthetase (TcYRS) _High Tyrosine SOP; type: functional; settings: 30 µM; also: in the data most compounds retested in dose-response had high values
T4 sequence (whole entry): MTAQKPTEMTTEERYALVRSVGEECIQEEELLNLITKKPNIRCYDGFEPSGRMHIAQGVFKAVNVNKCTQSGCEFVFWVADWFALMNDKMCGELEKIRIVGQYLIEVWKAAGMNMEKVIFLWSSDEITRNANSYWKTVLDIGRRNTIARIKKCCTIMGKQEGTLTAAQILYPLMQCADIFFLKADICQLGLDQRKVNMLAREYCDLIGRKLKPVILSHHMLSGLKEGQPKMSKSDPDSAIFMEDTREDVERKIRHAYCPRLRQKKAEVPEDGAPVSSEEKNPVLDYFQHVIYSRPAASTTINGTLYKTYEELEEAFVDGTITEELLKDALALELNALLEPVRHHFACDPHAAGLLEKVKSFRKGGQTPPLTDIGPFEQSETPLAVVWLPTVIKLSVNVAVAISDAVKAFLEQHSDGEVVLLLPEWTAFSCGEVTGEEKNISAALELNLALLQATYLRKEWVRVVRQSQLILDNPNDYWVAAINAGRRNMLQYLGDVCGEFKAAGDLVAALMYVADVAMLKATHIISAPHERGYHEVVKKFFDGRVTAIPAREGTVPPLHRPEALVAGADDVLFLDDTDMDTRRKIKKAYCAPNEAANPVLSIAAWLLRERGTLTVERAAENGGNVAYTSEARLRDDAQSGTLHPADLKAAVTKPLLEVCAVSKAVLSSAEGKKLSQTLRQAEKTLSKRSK

[8] = target: T4, Tyrosyl-tRNA synthetase, putative (Trypanosoma cruzi (strain CL Brener)); experiment: Trypanosoma cruzi tyrosyl tRNA synthetase (TcYRS) SOP; type: functional; settings: 30 µM
[9] = target: Chromo domain-containing protein 1 (Saccharomyces cerevisiae (strain ATCC 204508 / S288c) (Baker's yeast)) (UniProt P32657); experiment: ScCHD-1 Enzyme Inhibition Assay; type: functional; settings: 30 µM; also: in the data most compounds retested in dose-response had high values
Chromo domain-containing protein 1 (Saccharomyces cerevisiae (strain ATCC 204508 / S288c) (Baker's yeast)), sequence (P32657 whole entry, the tested form may be a part): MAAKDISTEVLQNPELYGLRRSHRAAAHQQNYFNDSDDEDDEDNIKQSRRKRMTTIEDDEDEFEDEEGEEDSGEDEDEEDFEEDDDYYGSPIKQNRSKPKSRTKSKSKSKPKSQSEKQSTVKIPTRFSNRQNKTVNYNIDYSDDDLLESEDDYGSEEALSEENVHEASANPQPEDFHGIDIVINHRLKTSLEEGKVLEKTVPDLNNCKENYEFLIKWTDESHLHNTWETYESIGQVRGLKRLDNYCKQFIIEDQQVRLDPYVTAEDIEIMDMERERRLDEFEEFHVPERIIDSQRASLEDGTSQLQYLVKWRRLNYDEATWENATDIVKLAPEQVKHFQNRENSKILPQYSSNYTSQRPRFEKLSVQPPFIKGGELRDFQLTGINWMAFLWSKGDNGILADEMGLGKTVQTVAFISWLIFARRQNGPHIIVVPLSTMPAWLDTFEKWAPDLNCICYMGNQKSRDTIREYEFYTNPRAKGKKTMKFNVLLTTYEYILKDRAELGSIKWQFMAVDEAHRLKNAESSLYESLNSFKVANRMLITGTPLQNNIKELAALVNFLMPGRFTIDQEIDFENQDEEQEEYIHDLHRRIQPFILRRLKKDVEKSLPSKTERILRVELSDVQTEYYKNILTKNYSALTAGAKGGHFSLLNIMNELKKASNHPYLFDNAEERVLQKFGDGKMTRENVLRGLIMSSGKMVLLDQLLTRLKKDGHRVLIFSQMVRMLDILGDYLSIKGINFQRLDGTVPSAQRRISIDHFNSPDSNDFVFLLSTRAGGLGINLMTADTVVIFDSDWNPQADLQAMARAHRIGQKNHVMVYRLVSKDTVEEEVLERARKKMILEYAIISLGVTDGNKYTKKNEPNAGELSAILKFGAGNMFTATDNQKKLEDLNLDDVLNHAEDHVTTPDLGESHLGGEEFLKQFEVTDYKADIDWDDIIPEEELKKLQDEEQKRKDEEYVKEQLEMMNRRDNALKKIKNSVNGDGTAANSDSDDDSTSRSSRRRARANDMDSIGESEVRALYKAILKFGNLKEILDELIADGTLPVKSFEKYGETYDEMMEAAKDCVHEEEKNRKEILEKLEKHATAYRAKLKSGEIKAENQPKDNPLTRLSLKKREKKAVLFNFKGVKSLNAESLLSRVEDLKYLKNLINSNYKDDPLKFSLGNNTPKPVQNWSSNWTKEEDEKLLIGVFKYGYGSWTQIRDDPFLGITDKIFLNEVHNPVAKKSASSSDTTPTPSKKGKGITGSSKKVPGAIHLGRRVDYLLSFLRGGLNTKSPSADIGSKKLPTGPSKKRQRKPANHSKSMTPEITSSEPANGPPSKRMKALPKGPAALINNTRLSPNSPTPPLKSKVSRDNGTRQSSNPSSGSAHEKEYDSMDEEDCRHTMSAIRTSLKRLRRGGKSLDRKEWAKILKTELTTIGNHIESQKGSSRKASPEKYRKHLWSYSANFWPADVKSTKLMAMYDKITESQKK

Sialic acid-binding Ig-like lectin 9 (Homo sapiens), sequence (Q9Y336 whole entry): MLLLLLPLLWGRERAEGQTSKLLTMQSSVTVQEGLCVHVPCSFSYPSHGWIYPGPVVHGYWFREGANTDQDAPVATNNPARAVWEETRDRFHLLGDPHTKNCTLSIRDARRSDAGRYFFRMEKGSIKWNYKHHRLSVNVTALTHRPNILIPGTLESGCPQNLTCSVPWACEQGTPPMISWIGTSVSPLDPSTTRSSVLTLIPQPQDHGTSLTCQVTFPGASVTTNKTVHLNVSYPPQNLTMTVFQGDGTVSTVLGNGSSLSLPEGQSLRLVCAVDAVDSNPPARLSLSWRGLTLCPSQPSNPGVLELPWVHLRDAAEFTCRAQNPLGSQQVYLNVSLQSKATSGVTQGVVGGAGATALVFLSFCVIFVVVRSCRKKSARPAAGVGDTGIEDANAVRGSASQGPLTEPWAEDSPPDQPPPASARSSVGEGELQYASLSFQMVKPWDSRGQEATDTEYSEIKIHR
Protein translocase subunit SecA (Escherichia coli (strain K12)), sequence (P10408 whole entry): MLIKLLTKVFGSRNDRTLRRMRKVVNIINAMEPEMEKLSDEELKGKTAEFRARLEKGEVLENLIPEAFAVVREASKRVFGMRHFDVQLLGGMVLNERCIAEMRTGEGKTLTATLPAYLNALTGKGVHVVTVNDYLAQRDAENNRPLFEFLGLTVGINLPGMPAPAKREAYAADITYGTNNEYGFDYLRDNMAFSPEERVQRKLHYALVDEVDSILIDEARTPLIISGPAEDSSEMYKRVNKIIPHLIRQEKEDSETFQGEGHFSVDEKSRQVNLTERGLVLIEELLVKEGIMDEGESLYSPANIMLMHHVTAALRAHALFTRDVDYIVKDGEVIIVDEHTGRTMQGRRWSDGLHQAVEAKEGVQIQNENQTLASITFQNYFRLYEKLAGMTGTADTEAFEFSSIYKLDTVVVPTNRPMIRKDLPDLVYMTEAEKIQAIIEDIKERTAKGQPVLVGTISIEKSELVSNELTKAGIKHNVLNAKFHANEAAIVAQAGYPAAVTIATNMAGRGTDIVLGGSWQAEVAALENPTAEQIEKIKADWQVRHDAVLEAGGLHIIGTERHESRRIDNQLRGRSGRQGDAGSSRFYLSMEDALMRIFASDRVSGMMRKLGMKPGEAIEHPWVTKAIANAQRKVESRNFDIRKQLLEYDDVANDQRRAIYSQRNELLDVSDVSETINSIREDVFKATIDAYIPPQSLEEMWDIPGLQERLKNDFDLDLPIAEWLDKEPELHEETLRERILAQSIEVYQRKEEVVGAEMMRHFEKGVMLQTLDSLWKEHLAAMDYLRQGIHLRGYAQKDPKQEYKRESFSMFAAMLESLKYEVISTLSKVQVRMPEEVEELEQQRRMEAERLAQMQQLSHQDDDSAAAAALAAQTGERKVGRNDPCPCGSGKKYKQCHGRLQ

Structure (SMILES)	Percent Effect [1] [%]	Percent Effect [2] [%]	Percent Effect [3] [%]	Percent Effect [4] [%]	Percent Effect (Trypanosoma cruzi) [%]	Percent Effect [5] [%]	Percent Effect [6] [%]	Percent Effect (Homo sapiens) [%]	Percent Effect [7] [%]	Percent Effect [8] [%]	Percent Effect [9] [%]
CS(=O)(=O)NC1CCCN(C(=O)NCc2cccnc2)C1 (stereo unspecified)	-2.71	15.6	3.96	1.09	2.25	1.9	14.2	-2.36	7.62	18.8	-11.9
Cc1cc(C)n(C2CCCN(C(=O)C3=NN(C)C(=O)CC3)C2)n1 (stereo unspecified)	-0.53	18.9	-18.2	-2.77	5	-12.8	11.9	23.2	8.37	25.9	-9.84
CNS(=O)(=O)c1ccc(CNC(=O)NCC2CCCO2)cc1 (stereo unspecified)	-5	13	16.9	-9.06	1.67	-2.74	12.8	14.9	0.952	18.8	-17.3
CC(C)n1cc(CN2CCCN(C(=O)c3cc(Cl)c[nH]3)CC2)cn1	-2.91	10.8	-4.13	15.8	1.23	-4.41	0.36	15.2	2.46	13.6	-8.52
CCN1CC2(CC1=O)CN(Cc1cnn(C)c1)CCN(C(C)=O)C2 (stereo unspecified)	-7.25	8.11	4.66	-2.12	-2.34	-3.33	10.4	-2.64	5.94	8.54	2.03
Cc1ccc(CN2CCC3(CC2)CC(c2cccnc2)CO3)s1 (stereo unspecified)	-5.83	5.41	1.22	-3.96	0	7.08	4.65	0.622	8.91	11	-2.92
COc1cc(C(=O)Nc2nc(C)no2)ccc1C	-6.11	25.3	-1.3	-0.471	3.12	-4.56	4.83	33.2	7.39	26.6	-8.84
CC(=O)Nc1nc(C(=O)N2CCCC(n3nc(C)cc3C)C2)cs1 (stereo unspecified)	-5.42	0	5.38	-3.57	-5.13	-1.8	-7.02	-2.38	-2.46	-11.1	5.41
Cn1cnnc1C1CCCN(C(=O)c2cnc3ccccc3n2)C1 (stereo unspecified)	-5.29	-18.2	6.07	1.12	0.49	-1.47	5.58	17.6	7.62	11.8	-15.4
CC(C)c1noc(CN(Cc2ccccc2F)C2CC2)n1	-1.22	15.6	-0.613	8.23	3.64	-75.9	22.5	10.9	7.53	18.5	-1.83
Cc1csc(CNC(=O)NC2CCN(c3ncccn3)CC2)n1	-4.13	11	-4.87	16.2	4.37	-3.19	12.6	5.21	10.4	25.9	-3.12
